# From PubChem BioAssay AID1159580 (chemical genetic matrix, 2015)
# About 2,000 (36%) of roughly 5,500 compounds were called active. Not shown: some 18% with an inconclusive outcome. The list shows a part of the results. Unmarked numbers belong to inactive results. Rule as the data show it: active = normalized growth mostly below about 0.91 (no sharp cut-off); inconclusive = no clear call, values can overlap the other calls; inactive = mostly above about 0.92.
# Assay: chemical genetic growth profiling, strain panel (AID 1159580);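 also: tested at 20 µM; growth read once vehicle control cultures reached saturation at 30 °C; 1 = growth at the plate median or of vehicle wells; lower values mean less growth of the strain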
# Settings: growth OD
# [1] = S. cerevisiae deletion strains, locus YDL101C, strain DUN1, active compounds read low
# [2] = S. cerevisiae deletion strains, locus YHR030C, strain SLT2, active compounds read low
# [3] = S. cerevisiae deletion strains, locus YAL013W, strain DEP1, active compounds read low
# [4] = S. cerevisiae deletion strains, locus YBR229C, strain ROT2, active compounds read low
# [5] = S. cerevisiae deletion strains, locus YDR150W, strain NUM1, active compounds read low
# [6] = S. cerevisiae deletion strains, locus YEL061C, strain CIN8, active compounds read low
# [7] = S. cerevisiae deletion strains, locus YGR078C, strain PAC10, active compounds read low
# [8] = S. cerevisiae deletion strains, locus YHR087W, strain rtc3, active compounds read low
# [9] = S. cerevisiae deletion strains, locus YJR043C, strain POL32, active compounds read low
# [10] = S. cerevisiae deletion strains, locus YJR075W, strain HOC1, active compounds read low
# [11] = S. cerevisiae deletion strains, locus YKL190W, strain CNB1, active compounds read low
# [12] = S. cerevisiae deletion strains, locus YLR039C, strain RIC1, active compounds read low
# [13] = S. cerevisiae deletion strains, locus YLR058C, strain SHM2 (second series), active compounds read low
# [14] = S. cerevisiae deletion strains, locus YLR085C, strain ARP6, active compounds read low
# [15] = S. cerevisiae deletion strains, locus YLR262C, strain YPT6, active compounds read low
# [16] = S. cerevisiae deletion strains, locus YML094W, strain GIM5, active compounds read low
# [17] = S. cerevisiae deletion strains, locus YMR219W, strain ESC1, active compounds read low
# [18] = S. cerevisiae deletion strains, locus YMR263W, strain SAP30, active compounds read low
# [19] = S. cerevisiae deletion strains, locus YNL153C, strain GIM3, active compounds read low
# [20] = S. cerevisiae deletion strains, locus YNL298W, strain CLA4 (second series), active compounds read low
# [21] = S. cerevisiae deletion strains, locus YNL322C, strain KRE1, active compounds read low
# [22] = S. cerevisiae deletion strains, locus YNR030W, strain Alg12, active compounds read low
# [23] = S. cerevisiae deletion strains, locus YPL055C, strain LGE1, active compounds read low
# [24] = S. cerevisiae deletion strains, locus YPL241C, strain CIN2, active compounds read low
# [25] = S. cerevisiae deletion strains, locus YPR135W, strain CTF4, active compounds read low
compound,measurement,setting,value
CC1SC(c2cccnc2)N(c2ccc(Cl)cc2)C1=O (centres undefined),normalized growth,"S. cerevisiae deletion strains, locus YAR019C, strain CDC15, active compounds read low",0.948
same,normalized growth,"S. cerevisiae deletion strains, locus YBL105C, strain PKC1, active compounds read low",0.971
same,normalized growth,"S. cerevisiae deletion strains, locus YBR135W, strain CKS1, active compounds read low",0.964
same,normalized growth,"S. cerevisiae deletion strains, locus YBR136W, strain MEC1, active compounds read low",0.959
same,normalized growth,"S. cerevisiae deletion strains, locus YBR160W, strain CDC28, active compounds read low",0.967
same,normalized growth,"S. cerevisiae deletion strains, locus YDL017W, strain CDC7, active compounds read low",0.972
same,normalized growth,"S. cerevisiae deletion strains, locus YDL028C, strain MPS1, active compounds read low",0.955
same,normalized growth,[1],0.928
same,normalized growth,"S. cerevisiae deletion strains, locus YDL108W, strain KIN28, active compounds read low",0.951
same,normalized growth,"S. cerevisiae deletion strains, locus YDL132W, strain cdc53, active compounds read low",0.894 (active)
same,normalized growth,"S. cerevisiae deletion strains, locus YDL214C, strain PRR2, active compounds read low",0.6 (active)
same,normalized growth,"S. cerevisiae deletion strains, locus YDR052C, strain DBF4, active compounds read low",0.906 (active)
same,normalized growth,"S. cerevisiae deletion strains, locus YDR054C, strain cdc34, active compounds read low",0.828 (active)
same,normalized growth,"S. cerevisiae deletion strains, locus YDR226W, strain ADK1, active compounds read low",0.932
same,normalized growth,"S. cerevisiae deletion strains, locus YDR477W, strain SNF1, active compounds read low",0.411 (active)
same,normalized growth,"S. cerevisiae deletion strains, locus YER123W, strain YCK3, active compounds read low",0.466 (active)
same,normalized growth,"S. cerevisiae deletion strains, locus YER133W, strain GLC7, active compounds read low",0.421 (active)
same,normalized growth,"S. cerevisiae deletion strains, locus YFL009W, strain cdc4, active compounds read low",0.931
same,normalized growth,"S. cerevisiae deletion strains, locus YFL029C, strain CAK1, active compounds read low",0.926
same,normalized growth,"S. cerevisiae deletion strains, locus YFR003C, strain YPI1, active compounds read low",0.972
same,normalized growth,"S. cerevisiae deletion strains, locus YFR019W, strain FAB1, active compounds read low",0.43 (active)
same,normalized growth,"S. cerevisiae deletion strains, locus YFR028C, strain CDC14, active compounds read low",0.945
same,normalized growth,"S. cerevisiae deletion strains, locus YGR040W, strain KSS1, active compounds read low",0.397 (active)
same,normalized growth,"S. cerevisiae deletion strains, locus YGR052W, strain FMP48, active compounds read low",0.374 (active)
same,normalized growth,"S. cerevisiae deletion strains, locus YGR092W, strain DBF2, active compounds read low",0.904
same,normalized growth,[2],0.871
same,normalized growth,"S. cerevisiae deletion strains, locus YHR079C, strain IRE1, active compounds read low",0.441 (active)
same,normalized growth,"S. cerevisiae deletion strains, locus YHR082C, strain KSP1, active compounds read low",0.4 (active)
same,normalized growth,"S. cerevisiae deletion strains, locus YHR205W, strain SCH9, active compounds read low",0.725
same,normalized growth,"S. cerevisiae deletion strains, locus YIL147C, strain SLN1, active compounds read low",0.952
same,normalized growth,"S. cerevisiae deletion strains, locus YJL095W, strain BCK1, active compounds read low",0.215 (active)
same,normalized growth,"S. cerevisiae deletion strains, locus YJL128C, strain PBS2, active compounds read low",0.987
same,normalized growth,"S. cerevisiae deletion strains, locus YJL157C, strain FAR1, active compounds read low",0.635 (active)
same,normalized growth,"S. cerevisiae deletion strains, locus YJR016C, strain ILV3, active compounds read low",0.926
same,normalized growth,"S. cerevisiae deletion strains, locus YJR066W, strain TOR1 (second series), active compounds read low",0.704
same,normalized growth,"S. cerevisiae deletion strains, locus YJR066W, strain TOR1, active compounds read low",0.284 (active)
same,normalized growth,"S. cerevisiae deletion strains, locus YKL048C, strain ELM1, active compounds read low",0.922
same,normalized growth,"S. cerevisiae deletion strains, locus YKL067W, strain YNK1, active compounds read low",0.673 (active)
same,normalized growth,"S. cerevisiae deletion strains, locus YKL101W, strain HSL1, active compounds read low",0.779
same,normalized growth,"S. cerevisiae deletion strains, locus YKL193C, strain SDS22, active compounds read low",0.947
same,normalized growth,"S. cerevisiae deletion strains, locus YKL203C, strain TOR2, active compounds read low",0.331 (active)
same,normalized growth,"S. cerevisiae deletion strains, locus YLR113W, strain HOG1, active compounds read low",0.455 (active)
same,normalized growth,"S. cerevisiae deletion strains, locus YLR133W, strain CKI1, active compounds read low",0.478 (active)
same,normalized growth,"S. cerevisiae deletion strains, locus YLR403W, strain SFP1, active compounds read low",0.346 (active)
same,normalized growth,"S. cerevisiae deletion strains, locus YML070W, strain DAK1, active compounds read low",0.694
same,normalized growth,"S. cerevisiae deletion strains, locus YMR001C, strain CDC5, active compounds read low",0.936
same,normalized growth,"S. cerevisiae deletion strains, locus YMR205C, strain PFK2 (second series), active compounds read low",0.64 (active)
same,normalized growth,"S. cerevisiae deletion strains, locus YMR277W, strain FCP1, active compounds read low",0.969
same,normalized growth,"S. cerevisiae deletion strains, locus YNL006W, strain LST8, active compounds read low",0.967
same,normalized growth,"S. cerevisiae deletion strains, locus YNL020C, strain ARK1, active compounds read low",0.599 (active)
same,normalized growth,"S. cerevisiae deletion strains, locus YNL161W, strain CBK1, active compounds read low",0.953
same,normalized growth,"S. cerevisiae deletion strains, locus YNL183C, strain NPR1, active compounds read low",0.393 (active)
same,normalized growth,"S. cerevisiae deletion strains, locus YNL207W, strain RIO2, active compounds read low",0.91
same,normalized growth,"S. cerevisiae deletion strains, locus YNL222W, strain SSU72, active compounds read low",0.96
same,normalized growth,"S. cerevisiae deletion strains, locus YNL307C, strain MCK1 (second series), active compounds read low",0.462 (active)
same,normalized growth,"S. cerevisiae deletion strains, locus YOL078W, strain AVO1, active compounds read low",0.937
same,normalized growth,"S. cerevisiae deletion strains, locus YOR061W, strain CKA2, active compounds read low",0.919
same,normalized growth,"S. cerevisiae deletion strains, locus YOR119C, strain RIO1, active compounds read low",0.295 (active)
same,normalized growth,"S. cerevisiae deletion strains, locus YOR231W, strain MKK1, active compounds read low",0.47 (active)
same,normalized growth,"S. cerevisiae deletion strains, locus YOR329C, strain SCD5, active compounds read low",0.953
same,normalized growth,"S. cerevisiae deletion strains, locus YPL031C, strain PHO85, active compounds read low",0.434 (active)
same,normalized growth,"S. cerevisiae deletion strains, locus YPL153C, strain RAD53, active compounds read low",0.47 (active)
same,normalized growth,"S. cerevisiae deletion strains, locus YPL204W, strain HRR25, active compounds read low",0.46 (active)
same,normalized growth,"S. cerevisiae deletion strains, locus YPL209C, strain IPL1, active compounds read low",0.969
same,normalized growth,"S. cerevisiae deletion strains, locus YPL256C, strain CLN2, active compounds read low",0.435 (active)
same,normalized growth,"S. cerevisiae deletion strains, locus YPR025C, strain CCL1, active compounds read low",0.961
same,normalized growth,"S. cerevisiae deletion strains, locus YPR106W, strain ISR1, active compounds read low",0.957
same,normalized growth,"S. cerevisiae deletion strains, locus YPR111W, strain DBF20, active compounds read low",0.965
same,normalized growth,"S. cerevisiae deletion strains, strain NNK1, active compounds read low",0.944
same,normalized growth,"S. cerevisiae deletion strains, strain TSCII, active compounds read low",0.946
O=C1CSC(c2cccnc2)N1c1ccc(Cl)cc1 (centres undefined),normalized growth,[3],1
same,normalized growth,[4],0.997
same,normalized growth,[1],0.978
same,normalized growth,[5],0.997
same,normalized growth,[6],0.977
same,normalized growth,[7],1
same,normalized growth,"S. cerevisiae deletion strains, locus YGR229C, strain SMI1, active compounds read low",0.984
same,normalized growth,[2],1.12
same,normalized growth,[8],0.98
same,normalized growth,[9],0.983
same,normalized growth,[10],1
same,normalized growth,[11],0.997
same,normalized growth,[12],0.723 (active)
same,normalized growth,[13],1.01
same,normalized growth,[14],1
same,normalized growth,[15],0.677 (active)
same,normalized growth,[16],0.957
same,normalized growth,[17],0.992
same,normalized growth,[18],1.04
same,normalized growth,"S. cerevisiae deletion strains, locus YMR307W, strain GAS1, active compounds read low",1.01
same,normalized growth,[19],1.01
same,normalized growth,[20],1
same,normalized growth,[21],0.995
same,normalized growth,[22],0.994
same,normalized growth,[23],0.986
same,normalized growth,[24],1.04
same,normalized growth,[25],1.05
O=C1CSC(c2cccnc2)N1c1ccc(C2CCCCC2)cc1 (centres undefined),normalized growth,[3],1
same,normalized growth,[4],1.01
same,normalized growth,[1],1.03
same,normalized growth,"S. cerevisiae deletion strains, locus YDL134C, strain PPH21, active compounds read low",0.941
same,normalized growth,[5],1.05
same,normalized growth,[6],0.999
same,normalized growth,[7],1.01
same,normalized growth,[2],1.28
same,normalized growth,[8],1.02
same,normalized growth,[9],1.02
same,normalized growth,[10],0.941
same,normalized growth,[11],0.945
same,normalized growth,[12],0.926
same,normalized growth,[13],0.991
same,normalized growth,[14],0.917
same,normalized growth,[15],0.888
same,normalized growth,[16],1.07
same,normalized growth,[17],1.02
same,normalized growth,[18],1.06
same,normalized growth,[19],1.01
same,normalized growth,[20],0.951
same,normalized growth,[21],1
same,normalized growth,[22],0.963
same,normalized growth,[23],1.04
same,normalized growth,[24],1.09
same,normalized growth,[25],0.832
same,normalized growth,"S. cerevisiae strains, strain wild type, active compounds read low",0.96
